Reference: PubChem BioAssay (NCI)
About 79,000 compounds went through this panel and 15% of them were active in at least one assay; those are over-represented in the sample as a whole. Activity calls are given as the source filed them. No stated cut-off is given here; in the data, active means growth inhibition above about 70%; inactive means the rest.

Assays:
[1] = NCI Yeast Anticancer Drug Screen. Data for the wt2 strain (AID 169);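 further: 0% = growth of vehicle-treated yeast cultures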; settings: S. cerevisiae wt2 strain growth inhibition, hits give high values
Method in brief: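 Compound exposure of yeast; growth compared with vehicle controls; inhibition reported.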

[2] = NCI Yeast Anticancer Drug Screen. Data for the mlh1 strain (AID 171);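 further: 0% = growth of vehicle-treated control cultures of the same strain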; settings: S. cerevisiae mlh1 strain growth inhibition, hits give high values
Method in brief: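 Compounds are applied to a genetically altered yeast strain, and its growth is compared with that of vehicle-treated cultures to give percent inhibition.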

[3] = NCI Yeast Anticancer Drug Screen. Data for the sgs1 strain (AID 173);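 further: 0% = growth of vehicle-only control cultures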; settings: S. cerevisiae sgs1 mutant, hits give high values
Method in brief: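 Compounds applied to genetically altered yeast; growth compared with vehicle-treated cultures to give % inhibition.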

[4] = NCI Yeast Anticancer Drug Screen. Data for the mlh1 rad18 strain (AID 175); settings: S. cerevisiae mlh1 rad18 strain growth inhibition, hits give high values
Method in brief: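 Cells of a genetically altered yeast strain, deficient in DNA damage repair, were treated with compound. Their growth was then compared with that of vehicle-treated cultures to give inhibition.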

[5] = NCI Yeast Anticancer Drug Screen. Data for the rad18 strain (AID 177); settings: S. cerevisiae rad18 mutant growth inhibition, hits give high values
Method in brief: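 Compounds are applied to a repair-deficient yeast strain, and growth is compared with that of vehicle-treated cultures to give percent inhibition.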

[6] = NCI Yeast Anticancer Drug Screen. Data for the rad52 strain (AID 147);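 further: 0% = growth of vehicle-treated control cultures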; settings: S. cerevisiae rad52 mutant growth inhibition, hits give high values
Method in brief: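 DNA repair-defective yeast; compound exposure; growth scored against vehicle controls.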

[7] = NCI Yeast Anticancer Drug Screen. Data for the wt1 strain (AID 149);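 further: 0% = growth of vehicle-treated wt1 cultures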; settings: S. cerevisiae wt1 strain (SPY 50644) growth inhibition, hits give high values
Method in brief: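 wt1 strain grown with compound or vehicle; inhibition taken from the growth difference.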

[8] = NCI Yeast Anticancer Drug Screen. Data for the rad50EPP+ strain (AID 151);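 further: 0% = growth of vehicle-treated control cultures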; settings: S. cerevisiae rad50 mutant strain, hits give high values
Method in brief: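 rad50EPP+ yeast treated with test compounds. Readout: growth vs vehicle control.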

[9] = NCI Yeast Anticancer Drug Screen. Data for the mgt1 strain (AID 153); settings: S. cerevisiae mgt1 mutant growth inhibition, hits give high values
Method in brief: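 Growth inhibition relative to vehicle controls was scored for the mgt1 yeast strain after compound exposure.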

[10] = NCI Yeast Anticancer Drug Screen. Data for the rad50 strain (AID 155);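 further: 0% = growth of vehicle-only cultures of the same strain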; settings: S. cerevisiae rad50 strain growth inhibition, hits give high values
Method in brief: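 DNA repair mutant yeast, compound exposure, growth read-out; inhibition is taken relative to vehicle.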

[11] = NCI Yeast Anticancer Drug Screen. Data for the mec2-1 strain (AID 157); settings: S. cerevisiae mec2-1 strain, hits give high values
Method in brief: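 Growth inhibition is read against vehicle-treated controls after compound exposure of the mec2-1 yeast strain, which is defective in DNA damage repair or cell cycle control.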

[12] = NCI Yeast Anticancer Drug Screen. Data for the rad14 strain (AID 159);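 further: 0% = growth of vehicle-treated control cultures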; settings: S. cerevisiae rad14 strain growth inhibition, hits give high values
Method in brief: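 DNA repair-defective yeast, compound-exposed; % growth inhibition derived by comparison with vehicle-treated controls.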

[13] = NCI Yeast Anticancer Drug Screen. Data for the sgs1 mgt1 strain (AID 161);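 further: 0% = growth of cultures given vehicle only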; settings: S. cerevisiae sgs1 mgt1 strain, hits give high values
Method in brief: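 Growth of a repair-deficient yeast mutant was monitored after compound treatment and expressed as inhibition relative to vehicle-treated cultures.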

[14] = NCI Yeast Anticancer Drug Screen. Data for the CLN2oe strain (AID 163);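 further: 0% = growth of vehicle-only control cultures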; settings: S. cerevisiae CLN2oe strain, hits give high values
Method in brief: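 Compound-treated yeast; growth vs vehicle ctrl = % inhibition. Genetically altered strain (cell-cycle control).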

[15] = NCI Yeast Anticancer Drug Screen. Data for the cln2 rad14 strain (AID 165);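 further: 0% = growth equal to vehicle treated cultures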; settings: S. cerevisiae cln2 rad14 strain, hits give high values
Method in brief: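 Growth inhibition, relative to vehicle-treated controls, is the read-out. The test organism is a yeast strain with defined genetic alterations, cln2 rad14.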

[16] = NCI Yeast Anticancer Drug Screen. Data for the bub3 strain (AID 167); settings: S. cerevisiae bub3 mutant strain, hits give high values
Method in brief: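 In this screen, a yeast mutant lacking normal mitotic checkpoint function is challenged with compound. Relative growth versus vehicle gives the inhibition value.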

[17] = at 5.0 µM (retest, dose inferred, filed as 0.5)
[18] = at 50.0 µM (retest, dose inferred, filed as 5.0)

Measured: growth inhibition

Cc1ccc(S(=O)(=O)NC(=O)NC2=NC(C)(C)N(c3ccc(Cl)c(Cl)c3)C(N)=N2)cc1
inactive: [1]; at 1.2 µM -3% | [1]; at 3.7 µM -4% | [1]; at 11.0 µM -3% | [1]; at 33.0 µM -4% | [1]; at 100.0 µM -3% | [2]; at 1.2 µM -1% | [2]; at 3.7 µM 0% | [2]; at 11.0 µM -1% | [2]; at 33.0 µM 1% | [2]; at 100.0 µM -3% | [3]; at 1.2 µM -1% | [3]; at 3.7 µM -2% | [3]; at 11.0 µM -1% | [3]; at 33.0 µM -2% | [3]; at 100.0 µM -2% | [4]; [17] 0% | [4]; [18] 47% | [4]; at 50.0 µM 2.35% | [5]; at 1.2 µM -1% | [5]; at 3.7 µM 2% | [5]; at 11.0 µM 4% | [5]; at 33.0 µM 1% | [5]; at 100.0 µM -1%

CN1CCc2ccccc2C1Cc1ccccc1NC(=O)c1sc2ccccc2c1Cl (centres undefined)
active: [6]; at 100.0 µM 93% | [7]; at 100.0 µM 88% | [8]; at 100.0 µM 83% | [9]; at 33.0 µM 95% | [9]; at 100.0 µM 93% | [10]; [18] 97% | [10]; at 50.0 µM 96.8% | [10]; at 100.0 µM 90% | [11]; at 50.0 µM 98% | [11]; at 100.0 µM 92% | [12]; at 33.0 µM 89% | [12]; at 100.0 µM 93% | [13]; [18] 99% | [13]; at 50.0 µM 99% | [14]; at 100.0 µM 93% | [15]; at 50.0 µM 77.3% | [16]; [18] 94% | [16]; at 50.0 µM 97.5% | [16]; at 100.0 µM 92% | [1]; at 33.0 µM 89% | [1]; at 100.0 µM 93% | [2]; at 33.0 µM 90% | [2]; at 100.0 µM 93% | [3]; at 33.0 µM 90% | [3]; at 100.0 µM 89% | [4]; [18] 93% | [4]; at 50.0 µM 98.2% | [5]; at 100.0 µM 90%
inactive: [6]; at 1.2 µM -35% | [6]; at 3.7 µM -38% | [6]; at 11.0 µM -15% | [6]; at 33.0 µM -8% | [7]; at 1.2 µM -23% | [7]; at 3.7 µM -22% | [7]; at 11.0 µM -13% | [7]; at 33.0 µM 22% | [8]; at 1.2 µM -21% | [8]; at 3.7 µM -9% | [8]; at 11.0 µM 19% | [8]; at 33.0 µM 68% | [9]; at 1.2 µM -19% | [9]; at 3.7 µM -24% | [9]; at 11.0 µM 19% | [10]; at 1.2 µM -33% | [10]; at 3.7 µM -36% | [10]; [17] 8% | [10]; at 11.0 µM -22% | [10]; at 33.0 µM 29% | [11]; at 1.2 µM -39% | [11]; at 3.7 µM -29% | [11]; [17] -7% | [11]; at 11.0 µM -2% | [11]; at 33.0 µM 36% | [11]; [18] 68% | [12]; at 1.2 µM -50% | [12]; at 3.7 µM -40% | [12]; at 11.0 µM -24% | [13]; [17] -7% | [14]; at 1.2 µM 14% | [14]; at 3.7 µM 7% | [14]; at 11.0 µM 14% | [14]; at 33.0 µM 62% | [15]; [17] -10% | [15]; [18] 60% | [16]; at 1.2 µM -54% | [16]; at 3.7 µM -22% | [16]; [17] 7% | [16]; at 11.0 µM -33% | [16]; at 33.0 µM 22% | [1]; at 1.2 µM -13% | [1]; at 3.7 µM -13% | [1]; at 11.0 µM -3% | [2]; at 1.2 µM -22% | [2]; at 3.7 µM -16% | [2]; at 11.0 µM 8% | [3]; at 1.2 µM -25% | [3]; at 3.7 µM -20% | [3]; at 11.0 µM 18% | [4]; [17] -8% | [5]; at 1.2 µM -38% | [5]; at 3.7 µM -23% | [5]; at 11.0 µM -16% | [5]; at 33.0 µM 26%

COc1ccc2sc3cccc(NCCN(C)C)c3c(=O)c2c1
inactive: [6]; at 1.2 µM -3% | [6]; at 3.7 µM -3% | [6]; at 11.0 µM -1% | [6]; at 33.0 µM 2% | [6]; at 100.0 µM 27% | [7]; at 1.2 µM 1% | [7]; at 3.7 µM 6% | [7]; at 11.0 µM 3% | [7]; at 33.0 µM 2% | [7]; at 100.0 µM 10% | [8]; at 1.2 µM 6% | [8]; at 3.7 µM 8% | [8]; at 11.0 µM 17% | [8]; at 33.0 µM 25% | [8]; at 100.0 µM 61% | [9]; at 1.2 µM -1% | [9]; at 3.7 µM -3% | [9]; at 11.0 µM -4% | [9]; at 33.0 µM -3% | [9]; at 100.0 µM 15% | [10]; at 1.2 µM 0% | [10]; at 3.7 µM 1% | [10]; [17] -14% | [10]; at 11.0 µM 2% | [10]; at 33.0 µM 7% | [10]; [18] -10% | [10]; at 50.0 µM 25.2% | [10]; at 100.0 µM 31% | [11]; at 1.2 µM 3% | [11]; at 3.7 µM 4% | [11]; [17] -3% | [11]; at 11.0 µM 6% | [11]; at 33.0 µM 9% | [11]; [18] 3% | [11]; at 50.0 µM -4.1% | [11]; at 100.0 µM 12% | [12]; at 1.2 µM -1% | [12]; at 3.7 µM -1% | [12]; at 11.0 µM -1% | [12]; at 33.0 µM 9% | [12]; at 100.0 µM 33% | [13]; [17] -9% | [13]; [18] 38% | [13]; at 50.0 µM 54.6% | [14]; at 1.2 µM -3% | [14]; at 3.7 µM -10% | [14]; at 11.0 µM -4% | [14]; at 33.0 µM -4% | [14]; at 100.0 µM 17% | [15]; [17] 3% | [15]; [18] 6% | [15]; at 50.0 µM 31.6% | [16]; at 1.2 µM -4% | [16]; at 3.7 µM -3% | [16]; [17] 9% | [16]; at 11.0 µM -3% | [16]; at 33.0 µM -1% | [16]; [18] 5% | [16]; at 50.0 µM -4.65% | [16]; at 100.0 µM 1% | [1]; at 1.2 µM 0% | [1]; at 3.7 µM -2% | [1]; at 11.0 µM 0% | [1]; at 33.0 µM -1% | [1]; at 100.0 µM 8% | [2]; at 1.2 µM -1% | [2]; at 3.7 µM 2% | [2]; at 11.0 µM 3% | [2]; at 33.0 µM 4% | [2]; at 100.0 µM 18% | [3]; at 1.2 µM 2% | [3]; at 3.7 µM 1% | [3]; at 11.0 µM 3% | [3]; at 33.0 µM 2% | [3]; at 100.0 µM 16% | [4]; [17] -1% | [4]; [18] -9% | [4]; at 50.0 µM 67.3% | [5]; at 1.2 µM 0% | [5]; at 3.7 µM 0% | [5]; at 11.0 µM 2% | [5]; at 33.0 µM 9% | [5]; at 100.0 µM 27%
